Results published in PubChem BioAssay (NCATS).
Records with an inconclusive call do not appear. The source made the active and inactive calls. Calls follow the shape of the dose curve; as a rule, active = well fitted inhibition curve with a large enough effect; inconclusive = small, poorly fitted or top-dose-only effect; inactive = flat fitted curve, though single readings scatter.

How the values were obtained:
[1] = tested on: TAB165; assay: qHTS profiling for inhibitors of Plasmodium falciparum proliferation (AID 504749); also: potency is read from the fitted curve at half-maximal effect; settings: P. falciparum in erythrocytes, SYBR Green DNA, 72 h; series mostly up to 28.7 µM
Method in brief: (§1)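 SYBR Green fluorescence (ex 485 nm, em 535 nm) reports parasite DNA after 72 h compound exposure of infected red cells at 0.3% parasitemia, 2.5% hematocrit; signal normalized to 0.29 uM artemisinin and vehicle wells.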

[2] = tested on: CRL-7250; assay: Cytotoxic Profiling of Annotated Libraries Using Quantitative High-Throughput Screening (AID 1296008); settings: Five cell lines viability, CellTiter-Glo ATP luminescence, 48-72 h; max response: stronger effect = lower value; also: potency is read from the fitted curve at half-maximal effect; as to max response: % is scaled to controls: 0 for no effect and ±100 for the full control effect
Method in brief: (§2)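 Cells exposed to compounds for 48 or 72 hr at 37 degrees Celsius. Viability read as ATP-coupled luminescence with CellTiter-Glo after 10 min at room temperature.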

[3] = tested on: HaCat; assay: as above; settings: Five cell lines viability, CellTiter-Glo ATP luminescence, 48-72 h; max response: stronger effect = lower value
Method in brief: as §2

[4] = tested on: KB-3-1; assay: as above; settings: Five cell lines viability, CellTiter-Glo ATP luminescence, 48-72 h; max response: stronger effect = lower value
Method in brief: as §2

[5] = tested on: NIH3T3; assay: as above; settings: Five cell lines viability, CellTiter-Glo ATP luminescence, 48-72 h; max response: stronger effect = lower value
Method in brief: as §2

[6] = tested on: HEK293; assay: as above; settings: Five cell lines viability, CellTiter-Glo ATP luminescence, 48-72 h; max response: stronger effect = lower value
Method in brief: as §2

[7] = tested on: HACAT; assay: qHTS assay to identify novel small-molecules to repurpose for Merkel cell carcinoma treatment (AID 1296009); settings: MCC and control cell lines, CellTiter-Glo viability, 72 h; at 44.8 µM (top of the series) unless noted
Method in brief: (§3)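 CellTiter-Glo luminescence after 72 hr compound exposure at 37 degree celsius gave cell viability. Libraries NPC and MIPE were run as 8- and 11-point dose responses; RLUs normalized to DMSO (negative) and no-cell (cytotoxicity) controls.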

[8] = tested on: TAB113; assay: qHTS profiling for inhibitors of Plasmodium falciparum proliferation (AID 504749); also: potency is read from the fitted curve at half-maximal effect; settings: P. falciparum in erythrocytes, SYBR Green DNA, 72 h; series mostly up to 28.7 µM
Method in brief: as §1

[9] = tested on: HEK293T; assay: qHTS assay to identify novel small-molecules to repurpose for Merkel cell carcinoma treatment (AID 1296009); settings: MCC and control cell lines, CellTiter-Glo viability, 72 h; at 44.8 µM (top of the series) unless noted
Method in brief: as §3

[10] = tested on: W2; assay: qHTS profiling for inhibitors of Plasmodium falciparum proliferation (AID 504749); also: potency is read from the fitted curve at half-maximal effect; settings: P. falciparum in erythrocytes, SYBR Green DNA, 72 h; series mostly up to 28.7 µM
Method in brief: as §1
Also: nearly all actives have a fitted effect of over 60% in size.

COc1ccc(C(Cl)=C(c2ccc(OC)cc2)c2ccc(OC)cc2)cc1
inactive: outcome [2] | max response [3] -3.14% | max response [4] 9.01% | max response [5] -2.4%
active: Potency [1] 2.51 µM

O=C(N/N=C/c1ccc([N+](=O)[O-])o1)c1ccc(O)cc1
active: Potency [6] 7.5 µM
inactive: max response [3] -33.9% | max response [4] -13.9%

N#C/C(=C1\SCC(c2ccccc2Cl)S1)n1ccnc1 (stereo unspecified)
inactive: max response [6] -7.28% | outcome [3] | max response [4] 0.837% | max response [5] -9.88% | outcome [7]

CCOc1ccccc1OCCN[C@H](C)Cc1ccc(OC)c(S(N)(=O)=O)c1
inactive: Potency [8] | Potency [1] | max response [6] -5.03% | outcome [3] | max response [4] 4.78% | max response [5] 2.8% | outcome [7]

CC(=O)OCC(=O)[C@H]1CC[C@H]2[C@@H]3CCC4=CC(=O)CC[C@]4(C)[C@H]3CC[C@]12C
inactive: Potency [8] | Potency [1] | max response [2] 1.7% | outcome [3] | max response [5] 0.692% | outcome [7]

O=C1OC2(c3ccccc31)c1cc(Br)c(O)c(Br)c1Oc1c2cc(Br)c(O)c1Br
inactive: outcome [6] | outcome [3] | max response [4] -24.7% | max response [5] -4.74% | outcome [7] | outcome [9]

O=C1c2cccc3c2[C@H](CCC3)CN1[C@@H]1CN2CCC1CC2
inactive: max response [3] -46% | max response [4] -11.9%
active: Potency [6] 21.1 µM

CC(C)(Cc1c[nH]c2ccccc12)NCC(O)COc1ccccc1C#N (stereo unspecified)
inactive: max response [2] -4.9% | max response [3] -15.6% | max response [4] 19.5% | max response [5] -8.73%
active: Potency [1] 12.6 µM | Potency [10] 3.79 µM

CCOC(=O)C(C#N)=C(c1ccccc1)c1ccccc1
inactive: Potency [8] | Potency [1] | Potency [10] | max response [2] -5.66% | max response [3] -20.2% | max response [4] 1.81% | max response [5] 3.96%

CCCCCCCCCCC[C@@H](C[C@@H]1OC(=O)[C@H]1CCCCCC)OC(=O)[C@H](CC(C)C)NC=O
inactive: outcome [2] | outcome [3] | max response [5] 1.98% | outcome [7]

CCCCNc1ccc(C(=O)OCCOCCOCCOCCOCCOCCOCCOCCOCCOC)cc1
inactive: Potency [8] | Potency [10] | max response [2] -14.1% | max response [3] 0.553% | max response [5] -8.1%

CN(CCCN1c2ccccc2CCc2ccccc21)CC(=O)c1ccc(Cl)cc1
active: Potency [8] 10 µM | Potency [1] 8.91 µM | Potency [10] 3.38 µM
inactive: max response [2] -9.87% | max response [3] -17.1% | max response [4] 3.26% | max response [5] 3.31%

CC(C)CCCC(C)N (stereo unspecified)
inactive: Potency [8] | Potency [1] | Potency [10] | max response [3] -0.769% | max response [4] 22% | outcome [5]
active: Potency [2] 33.5 µM

CC(C)(C)NC[C@H](O)COc1cccc2c1CCCC2=O
inactive: Potency [8] | Potency [1] | max response [2] -0.218% | max response [3] -26.5% | max response [4] -2.09% | max response [5] -0.923%

O=C(Nc1cccc(C2=NCCN2)c1)Nc1cccc(C2=NCCN2)c1
active: Potency [8] 7.94 µM | Potency [1] 2.51 µM | Potency [10] 1.69 µM
inactive: outcome [2] | max response [3] -0.992% | max response [5] 1.41%

CC(=O)Nc1ccc(OC(=O)c2ccccc2OC(C)=O)cc1
inactive: Potency [8] | Potency [1] | Potency [10] | outcome [6] | outcome [3] | max response [4] -4.86% | outcome [5] | outcome [7] | outcome [9]

COc1ccc(S(=O)(=O)N2c3ccc(Cl)cc3[C@@](O)(c3ccccc3Cl)[C@H]2C(=O)N2CCC[C@@H]2C(N)=O)cc1OC
inactive: max response [2] -16.1% | max response [3] -3.91% | max response [5] 1.04%

COc1cc(C(=O)N2CCCCCCC2)cc(OC)c1OC
inactive: Potency [8] | Potency [1] | Potency [10] | max response [6] 0.115% | outcome [3] | max response [4] -4.88% | max response [5] 2.92% | outcome [7]

CN1CCN(c2c(F)cc3c(=O)c(C(=O)O)cn4c3c2SCC4)CC1
inactive: Potency [8] | max response [2] -2.29% | outcome [3] | max response [5] -3.6% | outcome [7]

NC1CCN(c2nc3c(cc2F)c(=O)c(C(=O)O)cn3-c2ccc(F)cc2F)C1 (stereo unspecified)
active: Potency [10] 5.36 µM
inactive: outcome [2] | outcome [3] | outcome [5] | outcome [7]

CCC(C(=O)OCCOCCN(CC)CC)c1ccccc1 (stereo unspecified)
inactive: Potency [8] | Potency [1] | max response [6] -19.3% | outcome [3] | max response [4] 16.3% | outcome [5] | outcome [7]
active: Potency [10] 12 µM

COc1ccc(/C=N/NC(=O)c2ccncc2)cc1OC
inactive: Potency [8] | Potency [1] | Potency [10] | max response [6] -3.6% | outcome [3] | max response [4] 0.981% | max response [5] -0.709% | outcome [7]

OC(C#CCN1CCCC1)(c1ccccc1)c1ccccc1
active: Potency [1] 11.2 µM | Potency [10] 2.13 µM
inactive: outcome [2] | outcome [3] | max response [4] 0.398% | max response [5] -3.64% | outcome [7]
